# TEAD-YAP block = TEAD-YAP interaction inhibition. HEK-TIYL cells, TEAD-Gal4/YAP UAS-luciferase luminescence. inhibition, % at 9.12 µM. actives 1.4% (n = 640,000); in the data active = inhibition above about 32%;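 also: 0% = median of test compound wells and 100% = reference inhibitor wells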
# FBW7 activator = human FBW7 E3 ligase activation, primary screen; Q969H0; AlphaScreen FBW7–phospho-cyclin E peptide binding, activator screen; normalized activity (activation), % at 26.1 µM; actives 0.13% (n = 650,000); AID 1259310; in the data active = normalized activity above about 1.9%;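 also: purified mutant Fbw7 with reduced substrate affinity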
# MITF primary = human MITF inhibition, primary screen; AlphaScreen MITF homodimerization, bead proximity signal; inhibition, % at 2.6 µM; actives 0.91% (n = 650,000); AID 1259374; in the data active = inhibition above about 50%;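 also: 0% = vehicle wells with protein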
# GPR151 activ = activates the human receptor GPR151. AID 1508602. PathHunter beta-arrestin GPR151 cells, luminescence. actives 1% (n = 650,000). activation, % at 11.2 µM. Q8TDV0; in the data active = activation above about 4.9%;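 also: 0% = median of compound wells and 100% = cells with positive control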
# Target sequence (Q8TDV0 whole entry, looked up): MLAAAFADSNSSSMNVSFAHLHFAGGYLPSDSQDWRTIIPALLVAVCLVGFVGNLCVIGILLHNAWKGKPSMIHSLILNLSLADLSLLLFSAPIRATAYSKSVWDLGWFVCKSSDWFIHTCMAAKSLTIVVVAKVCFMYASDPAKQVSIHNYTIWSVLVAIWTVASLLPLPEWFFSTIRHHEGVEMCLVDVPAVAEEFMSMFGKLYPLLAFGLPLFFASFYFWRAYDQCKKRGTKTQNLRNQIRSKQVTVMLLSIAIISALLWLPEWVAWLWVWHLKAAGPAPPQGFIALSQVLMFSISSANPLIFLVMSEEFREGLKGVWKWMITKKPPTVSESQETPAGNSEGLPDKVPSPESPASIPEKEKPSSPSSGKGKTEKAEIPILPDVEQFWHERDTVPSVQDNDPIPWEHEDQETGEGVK
# * = called active by the depositor. Shown are actives, neighbours in structure and some others; about 3.5% of the full set was active somewhere.
SMILES,TEAD-YAP block,FBW7 activator,MITF primary,GPR151 activ
O=C(N/N=C/c1ccccc1O)c1ccc(F)cc1,-33.9,-0.1,27.4,-0.4
COc1cccc(C(=O)N2CCN(C(=O)c3cccc(Cl)c3)CC2)c1,16.0,0.0,22.3,-0.1
Nc1nc(NCc2cccc(C(F)(F)F)c2)cc(-c2csc3ccccc23)n1,52.9*,0.1,8.9,-1.1
Cc1ccc(-c2nc3cc(Cl)ccc3c(=O)o2)cc1C,-46.9,0.1,-8.4,-1.9
O=C1NC(=S)S/C1=C\c1ccc(-c2cccc(C(=O)O)c2)o1,4.7,-0.7,70.3*,-0.1
CC1CCN(Cc2cc(Cl)c3cccnc3c2O)CC1,45.6*,-1.1,42.9,3.8
Cc1nc(Nc2cccc(N(C)C)c2)nc(Nc2cccc(N(C)C)c2)c1[N+](=O)[O-],-2.2,-0.8,26.2,1.5
O=C(O)c1ccc([C@@H]2Nc3ccc(F)cc3[C@@H]3C=CC[C@@H]32)cc1,3.7,-1.0,65.5*,-0.7
Oc1ccc(-c2cnc3ccc(NCc4ccco4)nn23)cc1,46.6*,-0.1,5.7,-0.4
COCCNc1cc(-c2ccccn2)nc(-c2ccccc2)n1,17.3,-0.1,1.1,-0.6
CCOC(=O)c1c(NC(=O)/C=C/C(=O)O)sc(C)c1-c1ccc(Cl)cc1,41.1*,-0.1,9.7,0.1
CCC(=O)Nc1cccc(NC(=O)CSc2nnnn2-c2ccccc2)c1,7.8,0.3,4.7,-0.9
COc1ccccc1/C=N/NC(=S)Nc1ccccc1OC,46.1*,-0.1,-4.5,1.4
Cc1ccc(NC(=O)CSc2nc3ccccc3c(=O)n2NC(=O)c2ccc(F)cc2)cc1Cl,57.4*,0.7,8.7,-3.8
Cc1cccc(N=c2sc(C3=c4ccccc4=NC3=O)c(O)n2-c2cccc(C)c2)c1,1.6,0.1,-2.9,0.4
CN(C)C=Nc1ncc2c3ccccc3n(CCN(C)C)c2c1C#N,16.4,0.1,8.4,-1.3
CC(=O)Nc1ccc(NC(=O)CN2CCN(C)CC2)cc1,-23.9,0.5,1.7,-0.8
COc1ccccc1C(=O)NN1C(=O)CCC1=O,-6.2,0.1,-7.5,-0.3
C=CCN(c1ccccc1)S(=O)(=O)c1ccc(F)c(C(=O)Nc2ccc(CC)cc2)c1,31.6,-0.2,4.4,1.3
COC(=O)c1c(OCCC2CCCN2C)cc(=O)n2c1CCN(C(=O)CC1CC1)CC2 (configuration not stated),-1.7,0.0,2.7,0.6
COc1ccc(/C=C/C(=O)Nc2ccc(N(C)C)cc2)cc1OC,-12.7,-0.1,11.2,-0.2
CC(=O)Nc1ccc(Nc2nc(N3CCCC3CO)nc3c2ncn3-c2ccsc2)cc1 (configuration not stated),14.6,-0.4,15.5,-1.4
COc1ccccc1Oc1ccc(S(=O)(=O)Nc2ccc3c(c2)OCCO3)cc1,44.3*,0.0,12.8,1.6
COc1ccc(S(=O)(=O)/N=C2/C=C(Nc3ccccc3)C(=O)c3ccccc32)cc1,-10.6,-0.2,27.6,-0.8
COc1ccc(-c2nc3ccccc3n2C)cc1,32.2*,0.2,11.9,-8.0
SMILES,TEAD-YAP block,FBW7 activator,MITF primary,GPR151 activ
O=C(/C=C\c1ccc2c(c1)OCO2)Nc1c2c(nn1-c1ccc(Cl)cc1)CS(=O)(=O)C2,3.7,0.6,20.2,-0.6
COc1ccc(/C=N/Nc2nc3ccccc3s2)cc1,34.1*,0.0,1.1,0.6
COCc1nnn(-c2nonc2N)c1C(=O)NNC(=O)C1CC1,2.9,0.1,-3.7,-0.4
COC(=O)c1ccc2c(c1)C1C=CCC1[C@@H](c1ccc(C(=O)O)cc1)N2 (some centres not stated),-2.7,-1.4,65.6*,-0.4
Cc1ccc(CN2CCN3C(=O)[C@H](C)N(C)C(=O)[C@H]3C2)s1,6.1,0.8,13.0,1.2
COC(=O)CCCNC(=O)CC1C(=O)NCCN1Cc1ccccc1C(F)(F)F (configuration not stated),-2.7,0.0,-2.5,2.6
CN(Cc1ccccc1)C1=CC(=[N+]2CCCC2)CC(C)(C)C1,80.2*,-0.2,-3.4,1.4
OCCNc1nc(Nc2ccc(C(F)(F)F)cc2)nc2c1ncn2-c1ccsc1,15.4,0.1,-17.9,0.7
Cc1cc2nc(-c3ccc(N)cc3)oc2cc1C,83.4*,-0.2,1.5,-7.7
O=C(Nc1ccccc1F)N1CCC2(CC1)OCc1ccccc1O2,-21.8,0.7,-3.5,-1.2
O=C(N/N=C/c1c[nH]c2ccccc12)/C(=C/c1ccccc1O)NC(=O)c1ccccc1,85.5*,-0.1,19.6,-7.8
CCC(=O)NC(c1cccc([N+](=O)[O-])c1)c1ccc2cccnc2c1O (configuration not stated),4.2,-1.0,17.3,0.7
CC1CCCC(NC(=O)CCCC2=NS(=O)(=O)c3ccccc3N2)C1C (configuration not stated),4.7,-0.3,-3.9,1.1
O=C(Nc1ccc(N2CCOCC2)cc1)c1cccc(-n2cc(-c3nc4ccccc4o3)cn2)c1,-6.5,2.4*,-4.7,-0.8
Nc1nc(NCc2cccc(C(F)(F)F)c2)cc(Nc2nccc3ccccc23)n1,11.8,0.6,-3.9,-1.6
COc1ccc(N2C(=O)/C(=C\c3ccco3)SC2=S)c(OC)c1,10.7,-0.2,5.0,1.1
CNS(=O)(=O)c1cccc(C(=O)OCC(=O)c2cc(C)n(Cc3cccs3)c2C)c1,58.4*,0.1,-6.9,0.6
CN1C(=O)[C@H]2CN(Cc3ccc(Cl)s3)CCN2C(=O)[C@@H]1Cc1ccccc1,-11.9,0.0,-1.2,-1.6
COC1=CC(=O)C=C(OC)C1=O,55.4*,-0.1,4.6,0.6
Cc1ccc([N+](=O)[O-])cc1NC(=O)/C(=C\c1ccc(N(C)C)cc1)NC(=O)c1ccccc1Br,10.5,0.0,4.5,1.3
O=Cc1s/c(=N\S(=O)(=O)c2ccccc2)n(CCCCl)c1Cl,44.8*,0.0,-0.3,-2.3
COc1ccc(-n2c(C)nc3cc(C(=O)NCCc4ccccc4)ccc32)cc1,-12.8,-0.2,-2.7,2.3
COc1cc(NC(=O)c2ccc(-c3c(C)nn(C)c3C)s2)cc(OC)c1OC,51.3*,0.0,12.0,-0.9
O=C(Nc1ccccc1Cl)c1ccc([N+](=O)[O-])cc1Cl,0.3,-0.1,9.4,1.0
O=S(=O)(c1ccc(C2Nc3ccc(F)cc3C3C=CCC32)cc1)N1CCOCC1 (configuration not stated),-3.5,-0.1,3.7,0.8
SMILES,TEAD-YAP block,FBW7 activator,MITF primary,GPR151 activ
O=C(CCC1(Cc2ccc(F)cc2)CCC(=O)N1)NCc1c(F)cccc1F (configuration not stated),35.6*,-0.2,-9.8,1.3
CCCCOc1cccc(C(=O)Nc2ccc3c(c2)OCCO3)c1,-20.9,0.4,6.5,-0.8
Cc1ccc(C(=O)Nc2ccc(N(C)C)c3ccccc23)cc1,-15.6,0.1,16.8,-1.3
O=C(O)CCCCN1C(=O)CSC1=S,37.6*,0.2,23.6,-1.0
CCNc1nc(NC2CCN(Cc3ccccc3)CC2)c2ncn(-c3ccsc3)c2n1,14.2,0.0,-2.2,0.2
Cc1ccc(NC(=S)N(Cc2ccccc2)Cc2cccs2)cc1,-9.6,0.0,12.8,1.6
CN(C)S(=O)(=O)c1cccc(COC(=O)/C=C/c2ccc3ccccc3n2)c1,-2.4,-0.1,-2.8,-0.6
OCC1CCCN1c1nc(NCc2cccnc2)c2ncn(-c3ccsc3)c2n1 (configuration not stated),54.4*,-0.3,-6.3,0.1
N/C(=N\OC(=O)c1ccccc1Br)c1ccccn1,66.3*,0.2,15.4,-7.4
Cc1ccc2nc(-c3cccc(Br)c3)cn2c1,85.3*,0.1,30.4,-7.0
COc1cc(/C=C2/SC(=S)N(CCCC(=O)O)C2=O)ccc1O,60.9*,0.0,5.7,-7.1
COc1cccc(C(=O)Nc2ccc3c(c2)OCCO3)c1,79.0*,0.0,13.0,-9.6
